Here are results for eight compounds from PubChem BioAssay (NCI).

The panel holds about 83,000 compounds, 20% with a hit somewhere; the sample as a whole holds those more often.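 Testing used 96-well plates and a 48-hour single-concentration exposure. Example: -40 means 40% of the starting cells died.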 Values without a mark were called inactive. Activity calls are given as the source filed them. How the source made its calls: active means growth percent below 10; inactive means the rest.

What all share (experiment): NCI-60 one-dose screen, 48 h (100 = growth as untreated, 0 = no growth, -100 = all killed)
What all share (details): 10 µM unless noted

Experiment [1] deals with DU-145 prostate.
Experiment [2] relates to K-562 leukemia.
Experiment [3] concerns MALME-3M melanoma.
In experiment [4] the test system is MDA-MB-231 breast.
Experiment [5] concerns RXF 393 renal.
Experiment [6] relates to SF-268 CNS.
Experiment [7] relates to SF-295 CNS.
The test system of experiment [8] is SF-539 CNS.
For experiment [9], the system named is UACC-257 melanoma.
Experiment [10] has as its system M14 melanoma.
Experiment [11] has as its system HCT-15 colon.
The test system of experiment [12] is HT29 colon.
The subject of experiment [13] is SNB-75 CNS.
Experiment [14] has as its system SNB-19 CNS.
The subject of experiment [15] is U251 CNS.
Experiment [16] deals with PC-3 prostate.
For experiment [17], the system named is SK-MEL-5 melanoma.
Experiment [18] deals with UACC-62 melanoma.
In experiment [19] the test system is LOX IMVI melanoma.
For experiment [20], the system named is SK-MEL-28 melanoma.

Regarding `Nc1nc(N)c(N=Nc2ccccc2)c(-c2ccccc2)n1`, the growth in experiment [1] was 76.8%; in experiment [2], 77.1%; in experiment [3], 77.4%; in experiment [4] it was 49.9%; in experiment [5] it was 24.9%; in experiment [6] it was 58%. Also, the growth in experiment [7] is 54.2%; in experiment [8], 47.4%; in [9], 90.8%; in experiment [10], 84.5%; in experiment [11], 58.6%; in [12] it was 51.1%. Further, the growth in experiment [13] is -0.588% (active); in [14], 69.5%; in [15], 72.4%; in experiment [16] it was 35.8%; in experiment [17] it was 46.9%; in experiment [18] it was 41.4%. Besides, the growth in experiment [19] was 42.6%; in experiment [20] it was 76.2%.
Turning to `CCOC(=O)c1c(C)nc2ccccc2c1/C=C/c1cccs1`, the growth in [1] is 95.5%; in [2], 50.3%; in experiment [3], 112%; in experiment [4], 82.7%; in [5], 93.8%; in experiment [6] it was 89.4%. The growth in experiment [7] is 65.6%; in experiment [8], 93.2%; in [9], 91.8%; in [10], 93.4%; in experiment [11], 58.6%; in experiment [12], 76.3%. The growth in [13] was 80.1%; in [14], 83.5%; in experiment [15] it was 81.2%; in experiment [16], 60.4%; in experiment [17], 21%; in experiment [18] it was 50.7%. Besides, the growth in experiment [19] is 73.1%; in experiment [20] it was 106%.
Regarding `Oc1c(CN2CCC(N3CCCCC3)CC2)cc(Cc2cc(CN3CCC(N4CCCCC4)CC3)c(O)c3ncccc23)c2cccnc12`, the growth in [1] was 37.1%; in experiment [2], 5.46% (active); in experiment [3], 15.4%; in experiment [4], 18.3%; in [5] it was 57.5%; in experiment [6], 27.9%. The growth was 31.1% in [7]; -55.4% (active) in experiment [8]; 57.2% in experiment [9]; -26% (active) in experiment [10]; 20.6% in experiment [11]; 16% in [12]. Moreover, the growth is 54.1% in experiment [13]; 36.6% in [14]; 24.6% in experiment [15]; 17.7% in experiment [16]; 34.1% in experiment [17]; -18.3% (active) in [18]. Further, the growth in [19] is 4.36% (active); in [20], 31.5%.
In the case of `c1ccc(CCNc2c3ccccc3nc3ccccc23)cc1`, the growth is 37.9% in experiment [1]; 25% in [2]; 57.1% in experiment [3]; 43.3% in [4]; 35.3% in [5]; 66.5% in experiment [6]. Moreover, the growth is 34.9% in experiment [7]; 28.1% in [8]; 55.2% in experiment [9]; 42.7% in [10]; 23.3% in experiment [11]; 22.1% in [12]. Also, the growth is 67.6% in experiment [13]; 39.5% in [14]; 41.1% in experiment [15]; 35.7% in [16]; 64.7% in [17]; 53.2% in experiment [18]. In addition, the growth in [19] is 17.6%; in experiment [20] it was 67.7%.
Consider `CC1(C)CC[C@]2(C(=O)N[C@H](CO)Cc3ccccc3)CC[C@]3(C)C(=CC[C@@H]4[C@@]5(C)CCCNC(C)(C)[C@@H]5CC[C@]43C)[C@@H]2C1`, for which the growth in [1] was 93.7%; in [2] it was 1.94% (active); in [3], 106%; in experiment [4] it was 70.1%; in experiment [5] it was 78.4%; in experiment [6], 85.7%. In addition, the growth is 102% in experiment [7]; 90.4% in [8]; 106% in experiment [9]; 71.4% in experiment [10]; 60.5% in experiment [11]; 10.6% in experiment [12]. The growth in experiment [13] is 87.1%; in experiment [14] it was 84.8%; in experiment [15], 68.9%; in experiment [16] it was 25.7%; in [17] it was 90.7%; in experiment [18], 78.5%. Also, the results for the growth in experiment [19] and in [20] were 69.6% and 106%, respectively.
As for `N#Cc1c(Nc2ccc(N3CCOCC3)cc2)nc(SCC(=O)c2ccc(Br)cc2)nc1-c1ccccc1`, the growth in experiment [1] was 106%; in [2] it was 99.3%; in experiment [3], 111%; in experiment [4], 109%; in experiment [5], 126%; in experiment [6], 103%. Moreover, the growth in experiment [7] was 104%; in experiment [8], 98.7%; in [9], 102%; in experiment [10] it was 97.3%; in experiment [11], 103%; in [12], 98.3%. Also, the growth in experiment [13] is 97.7%; in experiment [14], 117%; in experiment [15], 101%; in experiment [16] it was 86.1%; in experiment [17], 102%; in experiment [18], 104%. In addition, the figures for the growth in [19] and in [20] were 100% and 104%, respectively.
In the case of `CNC(C)[C@H]1CCC2C3CC=C4C(=O)[C@@H](NC(=O)C=C(C)C)CC[C@]4(C)C3CC[C@@]21C` (stereo not given in full), the growth in experiment [1] is 52.9%; in experiment [2], -62.1% (active); in experiment [3] it was -52.2% (active); in experiment [4] it was -12.4% (active); in experiment [5], -59% (active); in [6] it was -15.7% (active). Further, the growth in [7] was -8.38% (active); in experiment [8], -92.5% (active); in experiment [9] it was -30.8% (active); in [10] it was -53.7% (active); in experiment [11], -54.1% (active); in experiment [12], -52% (active). In addition, the growth in [13] is 22.5%; in experiment [14] it was 53.4%; in experiment [15] it was 18.2%; in experiment [16], 6.67% (active); in experiment [17] it was -89.8% (active); in experiment [18] it was -67.2% (active). Besides, the growth in experiment [19] was -54% (active); in [20], -86.1% (active).
In the case of `CCCCNc1cc(-c2cn[nH]c2-c2cc(C)cc(OC)c2)nc(-c2cccnc2)n1`, the growth in experiment [1] is 93.6%; in experiment [2], 80.1%; in experiment [3] it was 100%; in [4], 69.8%; in experiment [5], 71.9%; in experiment [6], 98.4%. The growth in [7] was 91.5%; in experiment [8], 81.7%; in experiment [9] it was 110%; in experiment [10], 98.7%; in [11], 82.7%; in [12] it was 95.1%. Moreover, the growth in experiment [13] is 76.2%; in experiment [14] it was 95.6%; in experiment [15], 87.3%; in [16], 80.9%; in experiment [17], 77.4%; in experiment [18] it was 80.2%. Further, the growth in [19] was 91.2%; in experiment [20], 96.4%.
